Source: PubChem (National Center for Advancing Translational Sciences (NCATS))
In the library only some 4.6% were active in any assay of this set; here they are far more common.
Tau FP inhib: qHTS for Inhibitors of Tau Fibril Formation, Fluorescence Polarization; Microtubule-associated protein tau (Homo sapiens), P10636; K18 P301L tau heparin fibrillization, Alexa594 FP, 6 h; Potency, µM (titrated, usually from 57.7 µM), usual class: inhibitors; 280,000 tested, 0.39% active; further: nearly all actives have a fitted effect of over 55% in size
Target sequence (P10636 561-689 P618L limits assumed): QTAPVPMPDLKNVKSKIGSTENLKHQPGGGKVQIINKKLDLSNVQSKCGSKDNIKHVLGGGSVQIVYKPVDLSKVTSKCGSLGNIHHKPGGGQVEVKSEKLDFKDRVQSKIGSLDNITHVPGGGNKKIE
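Steps: dispense K18 P301L tau (15 uM plus 0.24 uM Alexa 594 tracer, final) in pH 7 sodium acetate; add compound; add heparin (20 uM final); incubate 6 hr, 37 C; add ThT (30 uM final); after 1 hr ambient, read FP.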
PNC assembly inh: High Content Assay for Compounds that inhibit the Assembly of the Perinucleolar Compartment; 140,000 tested, 3.1% active; PC3M PTB-GFP, PNC prevalence imaging, 16 h; hits give low values; activity change (PNC), negative = inhibition, % at 10 µM;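 active means readout at or below -70, meaning at least 70% loss of cells showing the perinucleolar compartment, a nuclear body marking cancer cells; inconclusive means readout between -30 and a set limit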
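Compounds are pinned in duplicate onto adhered PC3M cells stably expressing GFP-tagged PTB and incubated 16 h at 37 C. Cells are then fixed, nuclei stained with Hoechst, and PNC-positive cells counted.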
Tau fibril ThT: qHTS for Inhibitors of Tau Fibril Formation, Thioflavin T Binding | recombinant tau K18 P301L, heparin-induced fibrillization, ThT fluorescence | Potency, µM (series often up to 57.4 µM), hits mostly inhibitors | 270,000 tested, 2.1% active; further: nearly all actives have a fitted effect of over 55% in size
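Tau K18 P301L fragment (15 uM unlabeled plus 0.24 uM Alexa 594-labeled) in 100 mM sodium acetate pH 7 with compound, fibrillization induced by 20 uM heparin for 6 hr at 37 C. Thioflavin T (30 uM) added, fluorescence read after 1 hr (ex 450, em 510 nm).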
TexasRed fluor: Total Fluorescence Counterscreen for Inhibitors of the Interaction of Thyroid Hormone Receptor and Steroid Receptor Coregulator 2; 280,000 tested, 0.29% active; TRb/SRC2 Texas Red total fluorescence interference; Potency, µM (series often up to 106 µM); active means well fitted curve in either direction with a large enough effect; inconclusive means small, poorly fitted or top-dose-only effect
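Human TRβ ligand-binding domain (0.6 uM) and Texas Red SRC2 peptide (20 nM) in Tris buffer with 1 uM T3 and 5% DMSO were incubated with pinned compound for 5 hr at ambient temperature. Total fluorescence was computed as S + 2P (555/632 nm).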
Tau fluor cs: Counterscreen qHTS for Inhibitors of Tau Fibril Formation, Fluorescence Polarization; tau K18 P301L (four-repeat tau fragment) Alexa594 fluorescence, heparin fibrillization; Potency, µM (highest dose often 57.7 µM); 280,000 tested, 0.93% active; further: nearly all actives have a fitted effect of over 55% in size
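Human K18 P301L tau (15 uM unlabeled plus 0.24 uM Alexa 594-labeled, final) in 100 mM sodium acetate pH 7 was mixed with compound and 20 uM heparin and incubated 6 hr at 37 C.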
TRb-SRC2 inh: qHTS for Inhibitors of the Interaction of Thyroid Hormone Receptor and Steroid Receptor Coregulator 2. TRbeta-SRC2 peptide binding, fluorescence polarization; receptor liganded with 1 µM T3. Potency, µM (titrated, usually from 106 µM), most hits filed as inhibitors. 280,000 tested, 0.065% active. AID 1469, 2008; further: nearly all actives have a fitted effect of over 50% in size
Target sequence (P10828 whole entry, looked up): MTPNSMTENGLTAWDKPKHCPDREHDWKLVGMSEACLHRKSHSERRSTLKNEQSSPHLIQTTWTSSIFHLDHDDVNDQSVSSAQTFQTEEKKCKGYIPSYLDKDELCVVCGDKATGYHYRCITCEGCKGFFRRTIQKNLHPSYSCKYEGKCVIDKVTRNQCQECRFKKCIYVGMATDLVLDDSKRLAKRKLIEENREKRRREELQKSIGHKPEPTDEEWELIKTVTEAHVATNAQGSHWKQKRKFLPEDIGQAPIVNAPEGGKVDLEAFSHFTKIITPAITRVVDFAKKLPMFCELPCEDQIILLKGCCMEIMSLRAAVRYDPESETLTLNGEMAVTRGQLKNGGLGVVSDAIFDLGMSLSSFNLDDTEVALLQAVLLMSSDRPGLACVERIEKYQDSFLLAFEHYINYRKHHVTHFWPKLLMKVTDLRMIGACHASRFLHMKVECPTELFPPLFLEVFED
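Read-out is fluorescence polarization (555 nm excitation, 632 nm emission) of a Texas Red SRC2 coactivator peptide; loss of signal reflects blocked binding to human TRb ligand-binding domain in the presence of 1 uM T3.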
Each line names hits and unclear results; the compound was inactive in the other large screens; [ ] = dose if it differs, or a comment. Unless noted, the call rests on the fitted dose curve; in most records, active means well fitted curve in the direction sought with a large enough effect; inconclusive means small, poorly fitted or top-dose-only effect, or another doubt; inactive means no such curve, though single readings can be large; an effect the other way counts as inactive or inconclusive.

CC1CCCN(C(=O)C2CCN(CC3CC=CCC3)CC2)C1 (stereo not given)	PNC assembly inh -100.0
Cc1cccc2c1N(Cc1ccccc1OCCC(C)C)C(=O)C2=O	Tau fibril ThT 25µM (no result: PNC assembly inh)
O=C(NCc1ccco1)c1ccccc1NS(=O)(=O)c1cccs1	none
Cc1ccccc1NC(=O)c1ccc(Cl)c(S(=O)(=O)N2CCCCCC2)c1	TexasRed fluor 0.79µM[quencher], TRb-SRC2 inh inconclusive (no result: PNC assembly inh)
Cc1ccc(S(=O)(=O)N/N=C\c2cccnc2)cc1	PNC assembly inh -88
Cc1nc2ccc(S(=O)(=O)NCC(=O)N3CCc4ccccc4C3)cc2s1	PNC assembly inh -97
Cc1ccc(COc2cccc3c2CCN(Cc2ccc(F)cc2)C3=O)cc1	none
Cc1ccc(O)c(N=Cc2ccc(C)s2)c1	Tau FP inhib inconclusive, Tau fibril ThT 22µM, Tau fluor cs inconclusive
O=C(CSc1ccc(Cl)cc1)NCC1CCCO1 (stereo not given)	none
COc1cc(-c2nc3c(c(C)nn3-c3ccccc3)c3cc(OC)c(OC)cc23)ccc1O	PNC assembly inh -109
O=C(CSc1ccc2c(c1)OCCO2)NC(=O)NC1CCCC1	PNC assembly inh -117
CCCCc1nnc(NC(=O)CSc2nc(=O)cc(N)n2-c2cccc(C)c2)s1	PNC assembly inh -81
O=C(/C=C/c1ccc(N2CCCCC2)c([N+](=O)[O-])c1)c1ccc(S(=O)(=O)N2CCCC2)cc1	Tau FP inhib inconclusive, Tau fibril ThT 10µM
Cc1ccc(-n2c(SCC(=O)Nc3ccc4c5c(cccc35)CC4)nc(O)cc2=O)cc1	PNC assembly inh inconclusive
O=C(NNC(=O)c1sccc1-n1cccc1)c1ccc(Cl)cc1	PNC assembly inh inconclusive
CC(=O)c1ccc(N2CCN(C(=O)c3ccc4c(=O)n(-c5ccccc5)c(=O)[nH]c4c3)CC2)cc1	PNC assembly inh -108
Cc1nc(CSc2nnc(N)s2)cs1	none (no result: PNC assembly inh)
O=C1C2=C(Nc3ccccc3SC2c2ccco2)c2ccccc21 (stereo not given)	Tau FP inhib inconclusive, Tau fibril ThT 13µM, Tau fluor cs 16µM[quencher]
N#Cc1c(N)oc(-c2ccc3c(c2)OCO3)c1-c1ccc2c(c1)OCO2	Tau fibril ThT inconclusive, Tau fluor cs 28µM[quencher]
N#CC1=C(N)Oc2c(ccc3cccnc23)C1c1cccnc1 (stereo not given)	Tau fibril ThT inconclusive
CCOC(=O)C(NCc1ccccn1)(NC(=O)c1cccnc1)C(F)(F)F (stereo not given)	PNC assembly inh -86.1
CC(=O)N1CCN(C(=O)COc2ccc(Br)cc2)CC1	PNC assembly inh -81.3
Cc1ccc(N(CC(=O)Nc2ccc(C)c(F)c2)S(=O)(=O)c2c(C)n[nH]c2C)cc1	Tau fluor cs inconclusive (no result: PNC assembly inh)
O=S(=O)(/C=C/c1ccccc1)N1CCN(c2nc(-c3cccnc3)nc3ccccc23)CC1	none (no result: PNC assembly inh)
COc1ccc(-c2noc(CN(C)S(=O)(=O)c3ccc(Cl)cc3)n2)cc1OC	PNC assembly inh -92
O=C(c1ccc2nc(N3CCOCC3)sc2c1)N1CCC(Cc2ccccc2)CC1	Tau fibril ThT inconclusive
CNc1ncnc2c1ncn2[C@H]1C[C@H](OP(=O)(O)O)[C@H](COP(=O)(O)O)O1	none (no result: PNC assembly inh)
Cc1ccc(OCC(=O)Nc2ccc3nc(Nc4cccc(Cl)c4)cc(C)c3c2)cc1	Tau fluor cs inconclusive (no result: PNC assembly inh)
O=C(/C=C/c1cccc([N+](=O)[O-])c1)Nc1cccc(NC(=O)c2cccs2)c1	Tau FP inhib inconclusive, PNC assembly inh inconclusive, Tau fibril ThT inconclusive, Tau fluor cs 13µM[quencher]
CCc1ccc(C2Sc3ccccc3NC3=C2C(=O)c2ccccc23)cc1 (stereo not given)	Tau FP inhib inconclusive, Tau fibril ThT inconclusive, Tau fluor cs 2.5µM[quencher] (no result: PNC assembly inh)
CN(C)c1ccc(NC2=C(Cl)C(=O)c3ccccc3C2=O)cc1	Tau FP inhib 14µM, Tau fibril ThT 7.9µM, Tau fluor cs 3.5µM[quencher]
O=C(CN(Cc1ccccc1)S(=O)(=O)c1ccccc1)N1CCOCC1	PNC assembly inh -101
Cc1ccc(C2=Nc3ccccc3N(CC(=O)Nc3cccc(F)c3)C(=O)C2)cc1C	Tau FP inhib inconclusive (no result: PNC assembly inh)
Nc1ccccc1-c1nc2ccccc2[nH]1	PNC assembly inh -83, Tau fibril ThT inconclusive
CCOc1ccc2[nH]c3c(N4CCc5ccccc5C4)ncnc3c2c1	Tau FP inhib inconclusive, Tau fibril ThT inconclusive, Tau fluor cs 14µM[quencher] (no result: PNC assembly inh)
COc1ccc(-n2ncc3c(=O)n(CC(=O)Nc4ccc(S(=O)(=O)N5CCOCC5)cc4)cnc32)cc1	Tau FP inhib inconclusive, PNC assembly inh inconclusive, Tau fluor cs inconclusive
COc1ccccc1CNc1nc2nc(C)c(Cl)c(C)n2n1	TexasRed fluor 0.022µM[quencher] (no result: PNC assembly inh)
Cc1ccc(S(=O)(=O)N2CCC(=O)N(C(COCc3ccc(Cl)cc3)C(C)C)CC2)cc1 (stereo not given)	PNC assembly inh -118.9, Tau fibril ThT inconclusive
CCCn1c(N2CCN(C(=O)NCc3ccccc3)CC2)nc2ccccc21	none (no result: PNC assembly inh)
O=CN/C=C/c1cc(O)ccc1O	Tau FP inhib inconclusive, Tau fibril ThT 25.1µM, Tau fluor cs 28.2µM[quencher] (no result: PNC assembly inh)
C#CCSc1nc(-c2ccccc2)c2cc(Cl)ccc2n1	Tau FP inhib inconclusive (no result: PNC assembly inh)
[O-][n+]1c2c(c3c4non(O)c4ccc31)CCCC2	Tau fibril ThT 14.1µM, Tau fluor cs inconclusive
COC(=O)COc1cccc2c(=O)n(CC(=O)Nc3ccc4c(c3)OCCO4)ccc12	none (no result: PNC assembly inh)
CCOC(=O)C1CCCN(Cc2ccccc2F)C1 (stereo not given)	PNC assembly inh -89
O=S(=O)(c1ccc(NC(=S)NCCC(c2ccccc2)c2ccccc2)cc1)N1CCOCC1	Tau FP inhib 14µM, Tau fluor cs inconclusive
CCSc1ncc(Cl)c(C(=O)Nc2sc3c(c2C(=O)NCCCOC)CCCC3)n1	none (no result: PNC assembly inh)
NNC(=O)c1cc(-c2ccccc2)sc1N	Tau fibril ThT 7.94µM, Tau fluor cs inconclusive (no result: PNC assembly inh)
C=CC[n+]1c(-c2ccc(C)cc2)csc1Nc1c(C)n(C)n(-c2ccccc2)c1=O	none (no result: PNC assembly inh)
O=C1C2=C(Nc3ccccc3SC2c2ccc(C(F)(F)F)cc2)c2ccccc21 (stereo not given)	Tau FP inhib 10µM, Tau fibril ThT inconclusive, Tau fluor cs 2.8µM[quencher] (no result: PNC assembly inh)
CC(Oc1ccc(F)cc1)C(=O)/C=C\N(C)C (stereo not given)	PNC assembly inh -88
Cc1ccc(S(=O)(=O)N(CC(=O)NCCSc2ccccn2)c2cc(C)cc(C)c2)cc1	none
CC(=O)Nc1ccc(N(C(=O)CNC(=O)c2ccco2)C(C(=O)NCc2ccco2)c2ccccc2)cc1 (stereo not given)	none (no result: PNC assembly inh, Tau fibril ThT)
Cc1cccc(N2CCN(C(=O)c3ccc4c(c3)N(Cc3cccc(Cl)c3)C(=O)c3ccccc3S4=O)CC2C)c1 (stereo not given)	none (no result: PNC assembly inh)
COc1ccc(CCNC(=O)c2nnn(CC(=O)Nc3cccc(F)c3)c2N)cc1OC	none (no result: PNC assembly inh)
O=C(Nc1cccc(C(=O)OCc2cc(=O)n3nc(C4CC4)sc3n2)c1)c1ccccc1	Tau fibril ThT inconclusive (no result: PNC assembly inh)
